Data as given in PubChem BioAssay (EPA / NIEHS).
Active and inactive are the calls of the source. Rule for the calls: active = hit-call score of the fitted dose curve at least 0.9, where 1 is the maximum; inactive = score below 0.9.

Assay: ATG_BRE_CIS: Attagene CIS-FACTORIAL HepG2 Assay for human Bone Morphogenetic Protein (BMP) Response Element (BRE) (AID 2282933)
Conditions: HepG2 BMP response element reporter, Attagene transcription factor profiling; actives raise or lower the signal
Procedure: ATG_CIS is a cell-based, multiplexed-readout assay that uses HepG2, a human liver cell line, with measurements taken at 24 hours after chemical dosing in a 24-well plate.ATG_BRE_CIS is one of 52 assay component(s) measured or calculated from the ATG_CIS assay. It is designed to make measurements of mRNA induction, a form of inducible reporter, as detected with fluorescence intensity signals by Reverse transcription polymerase chain reaction (RT-PCR) and Capillary electrophoresis technology.Data from the assay component ATG_BRE_CIS was analyzed into 1 assay endpoint. This assay endpoint, ATG_BRE_CIS, was analyzed with bidirectional fitting relative to DMSO as the negative control and baseline of activity. Using a type of inducible reporter, measures of mRNA for gain or loss-of-signal activity can be used to understand the reporter gene at the transcription factor-level as they relate to the gene SMAD1. Furthermore, this assay endpoint can be referred to as a primary readout, because this assay has produced multiple assay endpoints where this one serves a reporter gene function. To generalize the intended target to other relatable targets, this assay endpoint is annotated to the dna binding intended target family, where the subfamily is Smad protein.
Human liver HepG2 cells are transiently transfected with multiple reporter transcription units (MRTUs) in 6-well plates using FuGene 6 reagent (Roche; 3 ml FuGene/1 mg DNA). The MRTU constructs are regulated by a cis-regulating element (promoter). […] A major difference between the CIS and TRANS system is that in CIS activities of endogenous TFs are measured, whereas the TRANS assay evaluates changes in activities of exogenous, chimeric NR-Gal4 proteins. […] At the end of 24 hour incubation, total RNA was isolated using TriZol reagent (Invitrogen). The isolated RNA is then reverse-transcribed using oligo(dT) primer and Mo-MLV reverse transcriptase (Invitrogen) with DNAse I (Ambion) treatment for 30 min. The one-tenth of the produced cDNA was amplified by PCR using Taq DNA polymerase (Invitrogen) and two reporter sequence-specific primers. The PCR products were fluorescently labeled by primer extension with 6-arboxyfluorescein (6-FAM) 5'-labeled reporter sequence-specific primer (2 min at 95 C, 20 s at 68 C and 10 min at 72 C) and these products were digested with 5U of HpaI (New England Biolabs) for 2h at 37 C. The fragments were purified using Qiaquick PCR columns (Qiagen), analyzed on an ABI 3130xL genetic analyzer (Applied Biosystems) with peak positions identified by using a set of X-rhodamine (ROX)-labeled MapMarker1000 molecular weight standards (BioVentures). The raw capillary electrophoresis data was processed using Attagraph software (Attagene).

| Structure (SMILES) | outcome | AC50 |
| --- | --- | --- |
| O=CN1CCOCC1 | inactive |  |
| CC(C)C[C@H](NC(=O)OCC1c2ccccc2-c2ccccc21)C(=O)O | inactive |  |
| C=C(C)C(=O)OCC(CC)(COC(=O)C(=C)C)COC(=O)C(=C)C | inactive |  |
| CCCCC(CC)(CO)CO | inactive |  |
| C=Cc1ccc(C(C)(C)C)cc1 | inactive |  |
| CCCCCCOCCOCCO | inactive |  |
| CC(=O)C1(C)CC2=C(CCCC2(C)C)CC1C (stereo not given) | inactive |  |
| C1CCOC1 | inactive |  |
| C=CCOC(=O)CCCCCC | inactive |  |
| Clc1ccc(C(c2ccccc2Cl)C(Cl)Cl)cc1 (stereo not given) | inactive |  |
| CCC1(c2ccccc2)C(=O)NCNC1=O | inactive |  |
| CC=Cc1ccc(OC)c(OC)c1 | inactive |  |
| CC1(C)CCC[C@]2(C)[C@H]3CCO[C@]3(C)CC[C@@H]12 | inactive |  |
| Cc1[nH]c(=O)c(C#N)cc1-c1ccncc1 | inactive |  |
| Cc1ccc(S(=O)(=O)Oc2ccc(N=Nc3ccc(-c4ccc(N=Nc5c(O)ccc6cc(S(=O)(=O)O)cc(S(=O)(=O)O)c56)c(C)c4)cc3C)cc2)cc1 |  | 7.56 µM (active) |
| CCC(=O)O[C@@H]1C[C@H]2CC[C@]1(C)C2(C)C | inactive |  |
| CCOC(=O)c1ccc(N)cc1 | inactive |  |
| CC(C)(C)c1ccc(C(=O)O)cc1 | inactive |  |
| O=C(O)c1cc(C(=O)O)cc([N+](=O)[O-])c1 | inactive |  |
| CSCCC=O | inactive |  |

| Structure (SMILES) | outcome | AC50 |
| --- | --- | --- |
| C=CCCCCCCCCCC | inactive |  |
| N[C@@H](Cc1cc(I)c(Oc2cc(I)c(O)c(I)c2)c(I)c1)C(=O)O | inactive |  |
| CCCC[P+](CCCC)(CCCC)CCCC | inactive |  |
| Cc1c(Cl)cccc1[N+](=O)[O-] | inactive |  |
| CC(C)(C)OC(=O)c1ccc(O)cc1 | inactive |  |
| C=CC(C)(O)CCC=C(C)C (stereo not given) | inactive |  |
| CC[N+](C)(CC)CC | inactive |  |
| O=C1OC2(c3ccccc31)c1ccc(O)c(Br)c1Oc1c2ccc(O)c1Br | inactive |  |
| O=C1OC(=O)c2c(Br)c(Br)c(Br)c(Br)c21 | inactive |  |
| COc1ccc(CCO)cc1 | inactive |  |
| COC(=O)c1ccc(OC)cc1 | inactive |  |
| Cc1cc(CCC(=O)OCCOCCOCCOC(=O)CCc2cc(C)c(O)c(C(C)(C)C)c2)cc(C(C)(C)C)c1O | inactive |  |
| CCCCC1(COC(=O)CCC(=O)O)C(=O)N(c2ccccc2)N(c2ccccc2)C1=O | inactive |  |
| O=C(O)CCCCCCCCC(=O)O | inactive |  |
| CCCCCCCCCCCCCCCC(=O)OC/C=C(C)/C=C/C=C(C)/C=C/C1=C(C)CCCC1(C)C | inactive |  |
| CCc1ccc(O)c(OC)c1 | inactive |  |
| CC(C)CCCCCCCCCCCCCCC(=O)O | inactive |  |
| CCCCCCOC(=O)CCC | inactive |  |
| BrCc1cccc(Oc2ccccc2)c1 | inactive |  |
| CC(CN=Cc1ccccc1O)N=Cc1ccccc1O (stereo not given) | inactive |  |
